For test [1], the system named is S. cerevisiae SK1 pCDA2-eGFP (USY613), sporulating. Description: CDA2-GFP sporulation assay sensitivity score (z-score vs DMSO controls); higher = stronger inhibition of sporulation, active = hit call of the paper.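 Further: active if sensitivity score above 5.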
In test [2] the test system is S. cerevisiae AD1-9 (efflux-pump deficient), vegetative growth in YPD. The test can be described thus: growth sensitivity score (doubling time z-score vs DMSO controls); higher = slower growth, strongly negative scores also mark growth inhibition (complete suppression), active = hit call of the paper. The gist of the method: (§1)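 Rich medium in microtiter plates was seeded with Saccharomyces cerevisiae strains BY4741 and AD1-9 at an OD600 of 0.065, and compounds were added as a 1:100 dilution of DMSO stock. A Tecan GENios reader recorded optical density every 15 min for 24 hours, with eight solvent-only wells in each experiment. Average doubling time was the time to reach a set generation point divided by generation number. The growth sensitivity score was the compound mean minus the solvent-only mean, divided by the solvent-only standard deviation.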

Test [3] deals with S. cerevisiae BY4741 (wild-type), vegetative growth in YPD. The description is as above. In short, it runs like this:
as §1

Test [4] has as its system S. cerevisiae NKY1551 his4x/his4B, sporulating. Description: HIS4 meiotic recombination assay sensitivity score (z-score vs DMSO controls); higher = stronger inhibition of sporulation/recombination, active = hit call of the paper.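 Further: active if sensitivity score above 5.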

Counter-ions that a name gives are not always drawn. A number with no mark means an inactive call.

Regarding `O=c1[nH]c(=O)n(C2CCCO2)cc1F` (stereo not given) [Ftorafur] (stock concentration (mM, diluted 1:100): 10), the “CDA2-GFP sporulation assay sensitivity score” value in test [1] was 0.02. The growth sensitivity score is -0.92 in test [2] and 0.14 in test [3].

Take `CCCCC1=NC2(CCCC2)C(=O)N1Cc1ccc(-c2ccccc2-c2nnn[nH]2)cc1` [Irbesartan] (stock concentration (mM, diluted 1:100): 10.1): the “CDA2-GFP sporulation assay sensitivity score” value in test [1] was -0.17. In addition, the growth sensitivity score is -0.82 in test [2] and -0.72 in test [3].

`Cc1occc(=O)c1O` [Maltol] (stock concentration (mM, diluted 1:100): 10): in test [1], the “CDA2-GFP sporulation assay sensitivity score” value is 1.2. Moreover, the growth sensitivity score in test [2] was -1.16; in test [3], -0.74.

For `Cc1c2oc3c(C)ccc(C(=O)N[C@@H]4C(=O)N[C@H](C(C)C)C(=O)N5CCC[C@H]5C(=O)N(C)CC(=O)N(C)[C@@H](C(C)C)C(=O)O[C@@H]4C)c3nc-2c(C(=O)N[C@@H]2C(=O)N[C@H](C(C)C)C(=O)N3CCC[C@H]3C(=O)N(C)CC(=O)N(C)[C@@H](C(C)C)C(=O)O[C@@H]2C)c(N)c1=O` [Dactinomycin] (stock concentration (mM, diluted 1:100): 10), in test [4], the “HIS4 meiotic recombination assay sensitivity score” value was 0.61. Besides, the figures for the growth sensitivity score in test [2] and in test [3] were -0.59 and 1.17, respectively.

Regarding `Nc1ccc2cn[nH]c2c1` [6-Aminoindazole] (stock concentration (mM, diluted 1:100): 10), the “CDA2-GFP sporulation assay sensitivity score” value in test [1] was 2.67. Moreover, the values for the growth sensitivity score in test [2] and in test [3] were -1.63 and -0.64, respectively.

`CN1CCN(c2nc3cc(C(F)(F)F)ccc3n3cccc23)CC1` (stock concentration (mM, diluted 1:100): 10): in test [4], the “HIS4 meiotic recombination assay sensitivity score” value is -0.17. For the same compound, in test [3], the growth sensitivity score was 351 (active).

Take `O=C1Nc2ccc(Cl)cc2[C@@](C#CC2CC2)(C(F)(F)F)O1` [Efavirenz] (stock concentration (mM, diluted 1:100): 10.1): in test [1], the “CDA2-GFP sporulation assay sensitivity score” value is -2.28. For the same compound, in test [4], the “HIS4 meiotic recombination assay sensitivity score” value is -0.43. Also, the growth sensitivity score in test [3] was 40.5 (active).

For the compound `COc1cc([C@@H]2c3cc4c(cc3[C@@H](O[C@@H]3O[C@@H]5CO[C@@H](C)O[C@H]5[C@H](O)[C@H]3O)[C@H]3COC(=O)[C@H]23)OCO4)cc(OC)c1O` [Etoposide] (stock concentration (mM, diluted 1:100): 10), in test [1], the “CDA2-GFP sporulation assay sensitivity score” value was 3.42. Also, the growth sensitivity score in test [2] is 59.2 (active); in test [3], 0.01.

`CC(C)[C@H]1CC[C@H](C(=O)N[C@H](Cc2ccccc2)C(=O)O)CC1` [Nateglinide] (stock concentration (mM, diluted 1:100): 10): in test [1], the “CDA2-GFP sporulation assay sensitivity score” value is 0.06. Also, the growth sensitivity score was 0.63 in test [2] and -0.35 in test [3].

As to `CCCCc1oc2ccccc2c1C(=O)c1cc(I)c(OCCN(CC)CC)c(I)c1` [Amiodarone hydrochloride] (stock concentration (mM, diluted 1:100): 9.5), the “CDA2-GFP sporulation assay sensitivity score” value in test [1] was 7.12. In addition, the “HIS4 meiotic recombination assay sensitivity score” value in test [4] was -0.63. In addition, the growth sensitivity score in test [3] is 126 (active).

For the compound `COC1=C(OC)C(=O)C(CCCCCCCCCCO)=C(C)C1=O` [Idebenone] (stock concentration (mM, diluted 1:100): 10.2), the “CDA2-GFP sporulation assay sensitivity score” value in test [1] was 0.12. Besides, in test [4], the “HIS4 meiotic recombination assay sensitivity score” value was -0.57. Further, the growth sensitivity score in test [3] is 15.6 (active).

With `O=C(O)C[C@H](O)C[C@H](O)/C=C/c1c(C2CC2)nc2ccccc2c1-c1ccc(F)cc1` [Livalo] (stock concentration (mM, diluted 1:100): 5), the “CDA2-GFP sporulation assay sensitivity score” value in test [1] is 0.3. Also, the growth sensitivity score is 32.2 (active) in test [2] and 15.7 (active) in test [3].

Values taken from the supplement of paper PMC3414501.
